Values without a mark were called inactive. The source made the active and inactive calls.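 Rule for the calls, unless noted: active = mean inhibition above 46.5%, the solvent-only control mean plus 3 SD; inactive = the rest.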
What was measured:
[1] = test system: transactivating tegument protein VP16 (Human herpesvirus 1); assay: compounds suppressing VP16-driven luciferase signal – cell-based, luminescence, single concentration, counter-screen for SRC2 inhibitor project (AID 652007; in the data active = inhibition above about 36%); settings: cell-based VP16 transactivation luciferase reporter, at 8.9 µM, hits give high values
[2] = biological target: Nuclear receptor coactivator 2 (Homo sapiens) (UniProt Q15596); assay: inhibition of GAL4-SRC2 driven luciferase expression – cell-based, luminescence, HEK293, triplicate, confirmation (AID 652008); settings: HEK293 GAL4-SRC2 luciferase reporter, at 8.9 µM, hits give high values;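 note: 0% = DMSO-treated cells and 100% = Gossypol at 36 µM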
Sequence of Nuclear receptor coactivator 2 (Homo sapiens) (Q15596 whole entry, looked up, the tested form may be a part): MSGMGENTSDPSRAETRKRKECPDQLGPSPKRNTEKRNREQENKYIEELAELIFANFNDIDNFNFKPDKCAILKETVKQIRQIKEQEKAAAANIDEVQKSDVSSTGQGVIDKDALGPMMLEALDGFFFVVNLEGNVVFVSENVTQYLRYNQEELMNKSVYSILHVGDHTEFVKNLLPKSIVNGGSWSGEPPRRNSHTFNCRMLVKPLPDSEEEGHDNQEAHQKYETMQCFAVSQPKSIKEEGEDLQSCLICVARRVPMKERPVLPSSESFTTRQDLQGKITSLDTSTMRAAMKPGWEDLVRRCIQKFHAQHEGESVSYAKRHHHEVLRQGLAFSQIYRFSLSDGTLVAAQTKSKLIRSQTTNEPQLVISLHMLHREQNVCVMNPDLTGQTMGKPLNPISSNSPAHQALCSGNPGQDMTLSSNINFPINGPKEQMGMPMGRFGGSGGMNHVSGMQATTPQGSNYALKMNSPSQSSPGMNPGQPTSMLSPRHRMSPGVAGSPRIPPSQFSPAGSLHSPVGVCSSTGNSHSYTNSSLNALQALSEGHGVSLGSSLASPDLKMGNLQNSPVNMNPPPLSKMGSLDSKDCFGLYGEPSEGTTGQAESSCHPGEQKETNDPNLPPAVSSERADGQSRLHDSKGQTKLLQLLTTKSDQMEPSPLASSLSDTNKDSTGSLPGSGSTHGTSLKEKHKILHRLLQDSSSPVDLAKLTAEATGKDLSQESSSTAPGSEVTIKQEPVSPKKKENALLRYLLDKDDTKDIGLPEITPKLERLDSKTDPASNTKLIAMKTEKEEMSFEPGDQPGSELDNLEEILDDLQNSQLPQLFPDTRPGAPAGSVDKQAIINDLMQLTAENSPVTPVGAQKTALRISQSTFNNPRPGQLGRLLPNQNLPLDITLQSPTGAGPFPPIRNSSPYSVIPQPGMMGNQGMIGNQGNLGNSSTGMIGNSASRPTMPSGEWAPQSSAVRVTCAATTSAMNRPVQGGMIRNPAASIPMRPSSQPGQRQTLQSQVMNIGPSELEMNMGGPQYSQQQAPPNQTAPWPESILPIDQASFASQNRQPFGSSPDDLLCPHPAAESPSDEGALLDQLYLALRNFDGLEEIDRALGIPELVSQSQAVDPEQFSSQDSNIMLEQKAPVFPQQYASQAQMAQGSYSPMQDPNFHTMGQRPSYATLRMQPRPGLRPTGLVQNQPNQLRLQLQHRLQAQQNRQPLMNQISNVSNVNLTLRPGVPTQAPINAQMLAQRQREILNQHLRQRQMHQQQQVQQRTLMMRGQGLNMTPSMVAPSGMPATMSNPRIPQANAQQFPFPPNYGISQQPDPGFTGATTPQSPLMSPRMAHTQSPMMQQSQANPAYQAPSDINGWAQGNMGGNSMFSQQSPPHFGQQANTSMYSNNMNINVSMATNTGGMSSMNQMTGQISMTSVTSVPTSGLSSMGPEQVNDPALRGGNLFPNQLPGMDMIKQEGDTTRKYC

Row | Structure (SMILES) | inhibition [1] | inhibition [2]
1 | C=C(C(=O)c1ccccc1)C(c1ccccc1)C(C)C(=O)c1ccccc1 (stereo not drawn) | 28.8% | 31.4%
2 | O=C(NC1CCCC1)C(c1ccccc1)n1c(CSCCOc2ccccc2)nc2ccccc21 (stereo not drawn) | 47.1% (active) | 80.3% (active)
3 | CC(C)c1ccccc1NC(=O)COC(=O)CCN1C(=O)/C(=C\C=C\c2ccccc2)SC1=S | 45.2% (active) | 77.6% (active)
4 | CCOC(=O)Cc1ccc(NC(=O)c2ccc(C(C)(C)C)cc2)cc1 | -47.1% | 63.9% (active)
5 | O=C(COC(=O)CCN1C(=O)/C(=C\C=C\c2ccccc2)SC1=S)Nc1ccc(Br)cc1 | 38.2% (active) | 74.3% (active)
6 | Brc1cccc(-c2cnc3n2CCCCC3)c1 | 12.6% | 29.2%
7 | Cc1cccc(C)c1Nc1nnc(SC(C)C(=O)Nc2c(C)n(C)n(-c3ccccc3)c2=O)s1 (stereo not drawn) | -15.1% | -13.2%
8 | Cc1c(Cl)sn(-c2ccc(Cl)cc2)c1=O | 76.3% (active) | 93.4% (active)
9 | Cc1cccc(NC(=S)NNc2ncc(C(F)(F)F)cc2Cl)c1 | 24.3% | 11.6%
10 | O=C(Cc1ccc(Cl)cc1)NCCc1cnc[nH]1 | -16.2% | -12.5%
11 | COC(=O)CCCNC(=O)CCc1nnc(-c2ccc(-c3ccccc3)cc2)o1 | 34% | 62.8% (active)
12 | Cc1ccccc1N(Cc1cc(=O)[nH]c2ccccc12)C(=O)CCl | 44.6% (active) | 76.7% (active)
13 | Cc1ccc(-n2nc3ccc(N)cc3n2)c(C)c1 | -39.4% | 21.3%
14 | Cc1c(CCC(=O)N[C@@H](C)C(=O)O)c(=O)oc2cc3oc4c(c3cc12)CCCC4 | 38.8% (active) | 60.1% (active)

Source: PubChem BioAssay
